Bioassay records: PubChem BioAssay, National Center for Advancing Translational Sciences (NCATS)
Shown is part of a subset that was picked to be rich in hits.
Pf Dd2 inh = blocks in vitro growth of P. falciparum Dd2; Potency, µM (series often up to 28.9 µM), usual class: inhibitors; P. falciparum Dd2 growth, SYBR Green, 72 h; AID 1347417; hit rate 4.3% among 120,000; active = well fitted inhibition curve with a large enough effect; note: nearly all actives have a fitted effect of over 65% in size
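Readout: SYBR Green fluorescence, 485 nm excitation, 535 nm emission, after ~16 h lysis at 37C. Before that, Dd2-infected red cells (2.5% hematocrit) grew 72 h with compound, 29 uM top final concentration.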
Hits are given with their value; [ ] = another dose, or the depositor's remark.

How did Brc1ccc(-c2ccc(CNCCSc3nnnn3-c3ccccc3)o2)cc1 do in these assays?
Pf Dd2 inh: inactive

Results for Cc1ccc(C)c(NC(=O)Cn2cc(S(=O)(=O)Cc3cccc(Cl)c3)c3ccccc32)c1 ?
Pf Dd2 inh: inactive

What do the screens show for `Cc1cc(C)nc(NC(=NCCc2c[nH]c3ccc(Cl)cc23)NC(=O)c2ccccc2C)n1`?
Pf Dd2 inh: inactive

What do the screens show for `Cc1cc2nc3n(c(=O)c2n1CC(=O)Nc1ccc2c(c1)OCCO2)CCCCC3`?
Pf Dd2 inh: inactive

How did C=CCc1ccccc1OCCN(C)Cc1nc(C)ccc1O do in these assays?
Pf Dd2 inh: 8.91µM

How did O=C1NC(=NC2CCCCC2)C2(CCN(CC3CC3)CC2)N1c1cc(F)cc(F)c1 do in these assays?
Pf Dd2 inh: inactive

Results for O=C(c1cccs1)N1CC(c2noc(C3CCCN3CC3CC3)n2)C1 (stereo not drawn) ?
Pf Dd2 inh: 4µM

What do the screens show for `Cc1ccc(-n2nc(C)c3c(C(=O)O)cc(C)nc32)cc1`?
Pf Dd2 inh: inactive

What do the screens show for `c1ccc(COc2ccc(CN3CCSCC3)cc2)nc1`?
Pf Dd2 inh: inactive

How did COc1ccc(Nc2cc(C)nc3c(C)c(C)ccc23)cc1 do in these assays?
Pf Dd2 inh: inactive

How did Cc1cc(C)cc(OCC(=O)c2ccc3c(c2)N(CC(=O)N2CCOCC2)C(=O)CO3)c1 do in these assays?
Pf Dd2 inh: inactive

Results for CCC(=O)N1CCc2cc(Br)cc(S(=O)(=O)CCC(=O)Nc3ccc(Cl)cc3)c21 ?
Pf Dd2 inh: 5.01µM

What do the screens show for `Cc1cc(N2CCCCC2)nc2ccc(NC(=O)c3cccc(F)c3)cc12`?
Pf Dd2 inh: inactive

Results for CC(C)N[C@@H]1CC[C@@H]1NC(=O)c1ccccc1OC(F)(F)C(F)F ?
Pf Dd2 inh: 7.9µM

What do the screens show for `c1cnc2c(c1)ncn2C1CCCC1`?
Pf Dd2 inh: inactive

How did COc1ccc(-c2cc(C(F)(F)F)nc(SCCC(=O)Nc3cc(C)ccc3O)n2)cc1 do in these assays?
Pf Dd2 inh: 1µM

Results for O=C(C1CCC1)N1CCN(C2CCN(Cc3ccccn3)C2=O)CC1 (stereo not drawn) ?
Pf Dd2 inh: inactive

What do the screens show for `Cc1nc(C)c(C(=O)NCc2cccnc2N(C)C2CCCCC2)s1`?
Pf Dd2 inh: inactive

Results for Cc1cccc(OCC(=O)N2CCC3(CC2)NC(=O)N(c2ccc(F)cc2)N3)c1 ?
Pf Dd2 inh: inactive

How did COCc1cc(CC2(NC3CCN(C(C)=O)CC3)COC2)no1 do in these assays?
Pf Dd2 inh: inactive

How did CC(=O)N1CCC(N2CCOC[C@H]2c2ncc(-c3ccc(C(F)(F)F)cc3)[nH]2)CC1 do in these assays?
Pf Dd2 inh: inactive

Results for CC(C)c1nc2c(c(-c3ccc(Cl)cc3)n1)CCN(Cc1cccc3ccccc13)CC2 ?
Pf Dd2 inh: 11.2µM

Results for CC(C)(C)OC(=O)N1CCC(c2c(C(=O)N3CCC(c4ccccc4)C3)cnn2-c2cccc(Cl)c2)CC1 (stereo not drawn) ?
Pf Dd2 inh: 3.5µM

How did COc1cccc(-c2ccccc2NC(=O)C2CCN(C/C(C)=C/c3ccccc3)CC2)c1 do in these assays?
Pf Dd2 inh: 8.91µM

How did Cc1nc(-c2ccc(F)cc2)n(CC(=O)Nc2cc(C(F)(F)F)ccc2Cl)c(=O)c1CCO do in these assays?
Pf Dd2 inh: 11µM

Results for Cc1ccnn1CCC(=O)N1CC[C@H](N2CCN(C)CC2)[C@H](CCC(=O)O)C1 ?
Pf Dd2 inh: inactive

How did O=C(c1cccc(C(F)(F)F)c1)N1CC2CC(C1)[C@H]1CCCC(=O)N1C2 (stereo partly drawn) do in these assays?
Pf Dd2 inh: inactive

How did Cc1c(Cl)cc(C(=O)N(C)CCC2CCOCC2)cc1Cl do in these assays?
Pf Dd2 inh: inactive

How did Cn1c(C(=O)NC2CCN(Cc3ccccc3)CC2)cc2c1CCN(Cc1ccccc1)C2 do in these assays?
Pf Dd2 inh: inactive

How did Cn1c(CCNC(=O)C2CCCN(C(=O)c3ccccc3)CCC(=O)NCC2)nc2ccccc21 (stereo not drawn) do in these assays?
Pf Dd2 inh: inactive

Results for CC(Cn1cccn1)C(=O)N1CCC(Oc2ccccc2)(C(=O)O)CC1 (stereo not drawn) ?
Pf Dd2 inh: inactive

Results for CCC1CN(Cc2nc(CCOC)no2)CCC(=O)N1Cc1ccccc1 (stereo not drawn) ?
Pf Dd2 inh: inactive

What do the screens show for `CN(Cc1cc(C(C)(C)C)n[nH]1)C(=O)[C@H]1CCC[C@@H](O)C1`?
Pf Dd2 inh: inactive

How did CC(C)=CCC1(C(=O)O)CCCN(C(=O)C2(Cn3cccn3)CC2)C1 (stereo not drawn) do in these assays?
Pf Dd2 inh: inactive

Results for CC(=O)Nc1ccc(NC(=O)Cn2ccn3nc(-c4ccccc4)c(CO)c3c2=O)cc1 ?
Pf Dd2 inh: inactive

Results for COc1cc(NC(=O)CSc2nc3ccccc3nc2Cc2ccc(Cl)cc2)cc(OC)c1 ?
Pf Dd2 inh: inactive

What do the screens show for `O=C(NC1CCCC1)N[C@@H]1C[C@H](CO)[C@@H](O)[C@H]1O`?
Pf Dd2 inh: inactive

How did Cc1cc(=O)n(CC(=O)N2CCN(c3ccccc3F)CC2)c(-c2ccc(F)cc2)n1 do in these assays?
Pf Dd2 inh: inactive

What do the screens show for `CCC(=O)Nc1ccc(C2(C(=O)NCC(C)C)CCCCC2)cc1`?
Pf Dd2 inh: inactive

What do the screens show for `CN(CC1CCOC1)S(=O)(=O)c1cccs1` (stereo not drawn)?
Pf Dd2 inh: inactive[5.79 µM]

How did CC(C)CNc1nccc(C2(c3ccccc3Cl)CCNCC2)n1 do in these assays?
Pf Dd2 inh: 5.01µM

How did Cc1cccc(Nc2nc(N)nc(N)c2S(=O)(=O)c2ccccc2)c1 do in these assays?
Pf Dd2 inh: inactive

What do the screens show for `Cc1ccc(-c2ccccc2CN)cc1Cl`?
Pf Dd2 inh: 11.2µM

Results for CCN1C(=O)CN(C(=O)c2ccoc2)CC12CCOCC2 ?
Pf Dd2 inh: inactive

Results for Cc1ccccc1CC(=O)N1CCC2(CC1)NC(=O)N(c1ccc(F)cc1)N2 ?
Pf Dd2 inh: inactive

How did CCOc1ccc(-n2c(SCC(=O)NCC3CCCO3)nc3c([nH]c4ccccc43)c2=O)cc1 (stereo not drawn) do in these assays?
Pf Dd2 inh: inactive

Results for Clc1ccc(-c2cnc([C@@H]3COCCN3C3CCOCC3)[nH]2)cc1 ?
Pf Dd2 inh: inactive

How did Cc1ccc([S+](=O)([O-])N2CCn3c(nn(-c4ccc(F)cc4)c3=O)C2)cc1 do in these assays?
Pf Dd2 inh: inactive

How did O=C(Nc1cccc(-c2ccc(N3CCOCC3)nn2)c1)Nc1ccccc1Cl do in these assays?
Pf Dd2 inh: inactive

What do the screens show for `Cc1cccc(NC(=O)CSc2nc3ccccc3c3nc(CCn4cncc4C)nn23)c1`?
Pf Dd2 inh: 10µM

What do the screens show for `CCOC(=O)c1ccc(NC(=O)c2cnc3c(-c4ccc(F)cc4)c(C)nn3c2C)cc1`?
Pf Dd2 inh: inactive

Results for CCCc1cc(C(=O)N(C)CCOc2ccccc2CC)n(C)n1 ?
Pf Dd2 inh: inactive

How did Cc1ccccc1Nc1c(-c2ccc(N3CCOCC3)cc2)nc2ccc(Br)cn12 do in these assays?
Pf Dd2 inh: 8.9µM

Results for Cc1ccc(CN2CCC[C@H]2c2nc(-c3ccc(OC4CCCCC4)nc3)no2)cc1 ?
Pf Dd2 inh: inactive

What do the screens show for `CC(=O)N1CC2(Cc3ccccc31)CN(C(=O)c1ccc(C(F)(F)F)cc1)C2`?
Pf Dd2 inh: inactive
